# Test results taken from the supplement of paper PMC10037445.
# In all, about 2,900 compounds were measured (“NF-kB SEAP reporter activity, fold change vs agonist alone”: median about 0.99, highest 2% from about 2.6 on). The list comes from a sample in which the highest values are over-represented; it also holds similar structures and randomly drawn compounds.
# Legend:
# [1] = tested on: RAW-Dual; experiment: NF-kB SEAP reporter activity, fold change vs agonist alone; higher = enhanced NF-kB activity; conditions: library stock concentration (final ~1000-fold dilution): 10 mM
# Summary of the method: (§1)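 Reporter activity is given as fold change relative to agonist-alone wells. To measure it, 50 nL of library stock was pin-tooled onto RAW-Dual macrophages (50,000 cells/well, DMEM, 384-well plates), a PRR agonist followed 1 h later, and cells stayed at 37 °C, 5% CO2. Twenty hours on, supernatant was assayed for IRF (QuantiLuc luminescence) and NF-κB (QuantiBlue, 620 nm absorbance), and wells under 70% of agonist-control IncuCyte confluency in both mask sets were marked cytotoxic.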
# [2] = tested on: RAW-Dual; experiment: NF-kB SEAP reporter activity, fold change vs agonist alone; cytotoxicity flag (confluency mask): cytotoxic (confluency <70% of control); higher = enhanced NF-kB activity
# Summary of the method: as §1
# [3] = tested on: RAW-Dual; experiment: NF-kB SEAP reporter activity, fold change vs agonist alone; cytotoxicity flag (confluency mask): not cytotoxic; higher = enhanced NF-kB activity
# Summary of the method: as §1
# [4] = cytotoxicity flag (confluency mask): cytotoxic (confluency <70% of control), agonist: Imiquimod (TLR7) […]
# [5] = cytotoxicity flag (confluency mask): cytotoxic (confluency <70% of control), agonist: MPLA (TLR4) […]
# [6] = agonist: ODN 1826 (TLR9) 0.5 ug/mL
# [7] = agonist: Pam2CSK4 (TLR2/6) 0.1 ug/mL
# [8] = agonist: Pam3CSK4 (TLR2/1) 0.1 ug/mL
# [9] = cytotoxicity flag (confluency mask): not cytotoxic, agonist: Imiquimod (TLR7) […]
# [10] = cytotoxicity flag (confluency mask): not cytotoxic, agonist: MPLA (TLR4) […]
smiles,measurement,setting,value
C=Cc1c(C)c2cc3nc(cc4[nH]c(cc5nc(cc1[nH]2)C(C)=C5CCC(=O)O)c(CCC(=O)OC)c4C)C1(C)C3=CC=C(C(=O)OC)C1C(=O)OC (stereo not given),NF-kB SEAP reporter activity,[1]; [4],0.297
same,NF-kB SEAP reporter activity,[1]; [5],0.349
C=Cc1c(C)c2cc3nc(cc4[nH]c(cc5nc(cc1[nH]2)C(C)=C5CCC(=O)O)c(CCC(=O)OC)c4C)C1(C)C3=CC=C(C(=O)OC)C1C(=O)OC (stereo not given) (library stock concentration (final ~1000-fold dilution): 10 mM),NF-kB SEAP reporter activity,[2]; agonist: LPS (TLR4) 0.1 ug/mL,0.243
same,NF-kB SEAP reporter activity,[2]; [6],0.233
same,NF-kB SEAP reporter activity,[2]; [7],0.193
same,NF-kB SEAP reporter activity,[2]; [8],0.191
CNC(=O)c1cccc(-c2ccc3c(N4CCOCC4C)nc(N4CCOCC4C)nc3n2)c1 (stereo not given) (library stock concentration (final ~1000-fold dilution): 10 mM),NF-kB SEAP reporter activity,[3]; agonist: LPS (TLR4) 0.1 ug/mL,1.11
same,NF-kB SEAP reporter activity,[3]; [6],0.489
same,NF-kB SEAP reporter activity,[3]; [7],0.376
same,NF-kB SEAP reporter activity,[3]; [8],0.57
CNC(=O)c1cccc(-c2ccc3c(N4CCOCC4C)nc(N4CCOCC4C)nc3n2)c1 (stereo not given),NF-kB SEAP reporter activity,[1]; [9],1.13
same,NF-kB SEAP reporter activity,[1]; [10],1.22
Oc1c(Cl)cc(Cl)cc1Sc1cc(Cl)cc(Cl)c1O,NF-kB SEAP reporter activity,[1]; [4],1.81
same,NF-kB SEAP reporter activity,[1]; [5],1.6
Oc1c(Cl)cc(Cl)cc1Sc1cc(Cl)cc(Cl)c1O (library stock concentration (final ~1000-fold dilution): 10 mM),NF-kB SEAP reporter activity,[2]; agonist: LPS (TLR4) 0.1 ug/mL,3.19
same,NF-kB SEAP reporter activity,[2]; [6],1.08
same,NF-kB SEAP reporter activity,[2]; [7],0.362
same,NF-kB SEAP reporter activity,[2]; [8],0.801
CCC1(O)C(=O)OCc2c1cc1n(c2=O)Cc2cc3c(CN(C)C)c(O)ccc3nc2-1.Cl (stereo not given),NF-kB SEAP reporter activity,[1]; [4],2.3
same,NF-kB SEAP reporter activity,[1]; [5],2.16
CCC1(O)C(=O)OCc2c1cc1n(c2=O)Cc2cc3c(CN(C)C)c(O)ccc3nc2-1 (stereo not given),NF-kB SEAP reporter activity,[1]; [9],1.46
same,NF-kB SEAP reporter activity,[1]; [10],1.93
CCC1(O)C(=O)OCc2c1cc1n(c2=O)Cc2cc3c(CN(C)C)c(O)ccc3nc2-1.Cl (stereo not given) (library stock concentration (final ~1000-fold dilution): 10 mM),NF-kB SEAP reporter activity,[2]; agonist: LPS (TLR4) 0.1 ug/mL,2.73
same,NF-kB SEAP reporter activity,[2]; [6],2.71
same,NF-kB SEAP reporter activity,[2]; [7],0.868
same,NF-kB SEAP reporter activity,[2]; [8],1.35
CCC1(O)C(=O)OCc2c1cc1n(c2=O)Cc2cc3c(CN(C)C)c(O)ccc3nc2-1 (stereo not given) (library stock concentration (final ~1000-fold dilution): 10 mM),NF-kB SEAP reporter activity,[3]; agonist: LPS (TLR4) 0.1 ug/mL,2.01
same,NF-kB SEAP reporter activity,[3]; [6],1.59
same,NF-kB SEAP reporter activity,[3]; [7],0.849
same,NF-kB SEAP reporter activity,[3]; [8],1.27
CCC1(O)C(=O)OCc2c1cc1n(c2=O)Cc2cc3cc(O)ccc3nc2-1 (stereo not given),NF-kB SEAP reporter activity,[1]; [4],2.34
same,NF-kB SEAP reporter activity,[1]; [5],2
same,NF-kB SEAP reporter activity,[1]; [9],0.896
same,NF-kB SEAP reporter activity,[1]; [10],0.856
CCC1(O)C(=O)OCc2c1cc1n(c2=O)Cc2cc3cc(O)ccc3nc2-1 (stereo not given) (library stock concentration (final ~1000-fold dilution): 10 mM),NF-kB SEAP reporter activity,[3]; agonist: LPS (TLR4) 0.1 ug/mL,1.08
same,NF-kB SEAP reporter activity,[3]; [6],0.937
same,NF-kB SEAP reporter activity,[3]; [7],1.07
same,NF-kB SEAP reporter activity,[3]; [8],1.14
same,NF-kB SEAP reporter activity,[2]; agonist: LPS (TLR4) 0.1 ug/mL,1.9
same,NF-kB SEAP reporter activity,[2]; [6],2.17
same,NF-kB SEAP reporter activity,[2]; [7],1.03
same,NF-kB SEAP reporter activity,[2]; [8],1.5
Cc1nnc(C(C)C)n1C1CC2CCC(C1)N2CCC(NC(=O)C1CCC(F)(F)CC1)c1ccccc1 (stereo not given),NF-kB SEAP reporter activity,[1]; [9],0.968
same,NF-kB SEAP reporter activity,[1]; [10],1
Cc1nnc(C(C)C)n1C1CC2CCC(C1)N2CCC(NC(=O)C1CCC(F)(F)CC1)c1ccccc1 (stereo not given) (library stock concentration (final ~1000-fold dilution): 10 mM),NF-kB SEAP reporter activity,[3]; agonist: LPS (TLR4) 0.1 ug/mL,0.973
same,NF-kB SEAP reporter activity,[3]; [6],1.04
same,NF-kB SEAP reporter activity,[3]; [7],1.06
same,NF-kB SEAP reporter activity,[3]; [8],1.11
O=C(NC(NC(=S)Nc1ccc(F)c([N+](=O)[O-])c1)C(Cl)(Cl)Cl)C(c1ccccc1)c1ccccc1 (stereo not given),NF-kB SEAP reporter activity,[1]; [4],0.707
same,NF-kB SEAP reporter activity,[1]; [5],0.521
O=C(/C=C/c1ccccc1)NC(NC(=S)Nc1cccc2cccnc12)C(Cl)(Cl)Cl (stereo not given) (library stock concentration (final ~1000-fold dilution): 10 mM),NF-kB SEAP reporter activity,[3]; agonist: LPS (TLR4) 0.1 ug/mL,0.779
same,NF-kB SEAP reporter activity,[3]; [6],0.429
same,NF-kB SEAP reporter activity,[3]; [7],0.288
same,NF-kB SEAP reporter activity,[3]; [8],0.388
O=C(/C=C/c1ccccc1)NC(NC(=S)Nc1ccc(Cl)cc1)C(Cl)(Cl)Cl (stereo not given) (library stock concentration (final ~1000-fold dilution): 10 mM),NF-kB SEAP reporter activity,[2]; agonist: LPS (TLR4) 0.1 ug/mL,2.64
same,NF-kB SEAP reporter activity,[2]; [6],1.22
same,NF-kB SEAP reporter activity,[2]; [7],0.494
same,NF-kB SEAP reporter activity,[2]; [8],0.809
O=C(/C=C/c1ccccc1)NC(NC(=S)Nc1ccc(Cl)cc1)C(Cl)(Cl)Cl (stereo not given),NF-kB SEAP reporter activity,[1]; [4],1.03
same,NF-kB SEAP reporter activity,[1]; [5],2.18
O=C(NC(NC(=S)Nc1ccc(F)c([N+](=O)[O-])c1)C(Cl)(Cl)Cl)C(c1ccccc1)c1ccccc1 (stereo not given) (library stock concentration (final ~1000-fold dilution): 10 mM),NF-kB SEAP reporter activity,[2]; agonist: LPS (TLR4) 0.1 ug/mL,0.182
same,NF-kB SEAP reporter activity,[2]; [6],0.493
same,NF-kB SEAP reporter activity,[2]; [7],0.146
same,NF-kB SEAP reporter activity,[2]; [8],0.135
O=C(/C=C/c1ccccc1)NC(NC(=S)Nc1cccc2cccnc12)C(Cl)(Cl)Cl (stereo not given),NF-kB SEAP reporter activity,[1]; [9],0.628
same,NF-kB SEAP reporter activity,[1]; [10],0.833
Cc1cc2c(C(=O)NCC(C)c3ccccc3)c(O)c(O)cc2c(O)c1-c1c(C)cc2c(C(=O)NCC(C)c3ccccc3)c(O)c(O)cc2c1O (stereo not given),NF-kB SEAP reporter activity,[1]; [9],1.84
same,NF-kB SEAP reporter activity,[1]; [10],2.27
Cc1cc2c(C(=O)NCC(C)c3ccccc3)c(O)c(O)cc2c(O)c1-c1c(C)cc2c(C(=O)NCC(C)c3ccccc3)c(O)c(O)cc2c1O (stereo not given) (library stock concentration (final ~1000-fold dilution): 10 mM),NF-kB SEAP reporter activity,[3]; agonist: LPS (TLR4) 0.1 ug/mL,4.28
same,NF-kB SEAP reporter activity,[3]; [6],2.93
same,NF-kB SEAP reporter activity,[3]; [7],0.803
same,NF-kB SEAP reporter activity,[3]; [8],1.62
N=C(N)Nc1nc(CSCCC(=N)NS(N)(=O)=O)cs1,NF-kB SEAP reporter activity,[1]; [9],0.918
same,NF-kB SEAP reporter activity,[1]; [10],1
N=C(N)Nc1nc(CSCCC(=N)NS(N)(=O)=O)cs1 (library stock concentration (final ~1000-fold dilution): 10 mM),NF-kB SEAP reporter activity,[3]; agonist: LPS (TLR4) 0.1 ug/mL,1.03
same,NF-kB SEAP reporter activity,[3]; [6],1.06
same,NF-kB SEAP reporter activity,[3]; [7],1.25
same,NF-kB SEAP reporter activity,[3]; [8],1.09
CN1CCCC1CCOC(C)(c1ccccc1)c1ccc(Cl)cc1.O=C(O)/C=C/C(=O)O (stereo not given) (library stock concentration (final ~1000-fold dilution): 10 mM),NF-kB SEAP reporter activity,[3]; agonist: LPS (TLR4) 0.1 ug/mL,1.32
same,NF-kB SEAP reporter activity,[3]; [6],0.754
same,NF-kB SEAP reporter activity,[3]; [7],0.873
same,NF-kB SEAP reporter activity,[3]; [8],0.64
CN1CCCC1CCOC(C)(c1ccccc1)c1ccc(Cl)cc1.O=C(O)/C=C/C(=O)O (stereo not given),NF-kB SEAP reporter activity,[1]; [9],1.7
same,NF-kB SEAP reporter activity,[1]; [10],0.942
O=C(O)CCCN1CCC(OC(c2ccc(Cl)cc2)c2ccccn2)CC1.O=S(=O)(O)c1ccccc1 (stereo not given),NF-kB SEAP reporter activity,[1]; [9],1.08
same,NF-kB SEAP reporter activity,[1]; [10],1.03
O=C(O)CCCN1CCC(OC(c2ccc(Cl)cc2)c2ccccn2)CC1.O=S(=O)(O)c1ccccc1 (stereo not given) (library stock concentration (final ~1000-fold dilution): 10 mM),NF-kB SEAP reporter activity,[3]; agonist: LPS (TLR4) 0.1 ug/mL,1.04
same,NF-kB SEAP reporter activity,[3]; [6],1.06
same,NF-kB SEAP reporter activity,[3]; [7],1.01
same,NF-kB SEAP reporter activity,[3]; [8],1.17
N#CC1CC2CC2N1C(=O)C(N)C12CC3CC(CC(O)(C3)C1)C2.O (stereo not given) (library stock concentration (final ~1000-fold dilution): 10 mM),NF-kB SEAP reporter activity,[3]; agonist: LPS (TLR4) 0.1 ug/mL,1.27
same,NF-kB SEAP reporter activity,[3]; [6],1.44
same,NF-kB SEAP reporter activity,[3]; [7],1.71
same,NF-kB SEAP reporter activity,[3]; [8],1.75
N#CC1CC2CC2N1C(=O)C(N)C12CC3CC(CC(O)(C3)C1)C2.O (stereo not given),NF-kB SEAP reporter activity,[1]; [10],1.19
